About 8,600 (12%) of roughly 69,000 compounds showed an effect of 50% or more. What follows is part of a selection rich in strong results, with near analogues and random picks from the rest.
These compounds were tested on Plasmodium berghei (assay: Screen against P. berghei liver stage (PbLuc), transformed with Luciferase, at 10uM). Conditions: tested at 10 uM.
Assay type: functional, HepG2
Compound `CC(C)NC(=O)N1CCn2c(nnc2C2CCCN2)C1` (centres undefined) has an INHIBITION of 23.4%. `CC(C)n1cnnc1C1CCCN(S(=O)(=O)CC2CCCC2)C1` (centres undefined) showed an INHIBITION of 76.5%. Work on `CCc1cc(NCC(O)CN2CCCC2)ncn1` (centres undefined) yielded an INHIBITION of 18.5%. `NC(=O)c1csc(N2C[C@@H](CN3CCC(O)CC3)[C@@H](CO)C2)n1` showed an INHIBITION of 19.6%. For `CS(=O)(=O)NCc1nnc2n1CCN(CC1CC1)C2`, the INHIBITION was 39.2%. For `c1ccc(-c2ncn(CCCN3CCOCC3)c2-c2ccncc2)cc1`, the INHIBITION was 55.4%. For `CC(C)CNC(=O)c1ccc2c(=O)n(-c3ccccc3)cnc2c1`, the INHIBITION was 60.9%. With `CC(=O)N1CCCC1c1nc(C)no1` (centres undefined) the INHIBITION was 7.05%. With `Cn1ccnc1CN1CCC2(CC1)CN(Cc1ccccc1)C(=O)CO2` the INHIBITION was 33%. Work on `CCOC(C)C(=O)NCc1ccc(N(C)C)cc1` (centres undefined) yielded an INHIBITION of -25.9%. In the case of `Cc1nn(C)c(C)c1CC(=O)N1CCCC(n2ccnc2)C1` (centres undefined), the INHIBITION is reported as 44.3%. `CCC(CNC(=O)COC)Oc1cccc(F)c1` (centres undefined) gave an INHIBITION of 26.7%. In the case of `O=C(c1ccc(Cn2ccccc2=O)o1)N1CCSCC1`, the INHIBITION is reported as 20.45%. Compound `Cc1cccc(NC(=O)Cn2ncc(SCC(N)=O)c(Cl)c2=O)c1C` has an INHIBITION of 50.5%. Work on `COCCCNC(=O)CN(C)Cc1ccc(F)cc1Cl` yielded an INHIBITION of -102%. `Cc1ccccc1C(=O)Nc1ccc(OC2CCN(C)CC2)cc1` gave an INHIBITION of 10.7%. With `c1coc(-c2noc(CN3CCCCC3Cn3cncn3)n2)c1` (centres undefined) the INHIBITION was 17.4%. `C=C(C)COc1ccc(C(=O)N(C)C(C)c2ccon2)cc1` (centres undefined) gave an INHIBITION of -1.38%. `c1cnc(N2CCC3(CCCN(CC4CCCCC4)C3)C2)cn1` (centres undefined) was tested, and the INHIBITION was 63%. `NC(=O)N1CCC(NCc2cc(Br)ccc2Cl)CC1` was tested, and the INHIBITION was 34.7%. `O=c1[nH]c(-c2ccncc2)ncc1-c1ccnc(N2CCOCC2)n1` showed an INHIBITION of 18.9%. `CCn1nc(C)cc1C(=O)NCc1noc(C(C)(C)C)n1` was tested, and the INHIBITION was 27.5%. `Cc1ccc(F)c(N2CCCC(Nc3nccn4cnnc34)C2=O)c1` (centres undefined) was tested, and the INHIBITION was 52.7%. `O=C(c1ccco1)N1CCCC12CCN(c1ncccn1)CC2` was tested, and the INHIBITION was -72.6%. In the case of `CCC1c2ccsc2CCN1C(=O)NCc1cccnc1N(C)C` (centres undefined), the INHIBITION is reported as 16.97%. For `Cc1nn(C)c(Cl)c1C1CCCN1Cc1cccc(C(N)=O)c1` (centres undefined), the INHIBITION was 11.2%. Compound `Cc1csc2c(N3CCC(Cn4cc(C(C)(C)O)nn4)CC3)ncnc12` has an INHIBITION of 79.3%. Compound `CC(C)NC(=O)[C@@]12CCO[C@@H]1CCN(Cc1ccc3c(c1)OCO3)C2` has an INHIBITION of 33.5%. `COCCN1C[C@@H]2CN(Cc3ccsc3)CCC[C@]2(C(=O)O)C1` was tested, and the INHIBITION was 3.47%. `O=C(NCC(=O)N1CC2(CCCC2)c2c(F)cccc21)C1CC1` showed an INHIBITION of 40.5%. For `Cc1c(CN2CCOCC2)c(O)n(CCc2ccccc2)c(=O)c1C#N`, the INHIBITION was 6%. For `COc1cc(N2CCN(Cc3ccc(C)o3)C(CCO)C2)nc(N)n1` (centres undefined), the INHIBITION was 35.2%. Compound `COc1cccc2sc(OC3CN(C(=O)C4=COCCO4)C3)nc12` has an INHIBITION of 13.3%. `CC(c1cccc(F)c1)N1CCN(Cc2nccn2C)CC1` (centres undefined) gave an INHIBITION of -39.7%. `Cc1noc(C)c1CC(=O)N1CC[C@@](C)(O)[C@H](Oc2ccccc2)C1` was tested, and the INHIBITION was 41.55%. In the case of `O=C(c1cnc(C2CC2)s1)N1CCCC1Cn1cccn1` (centres undefined), the INHIBITION is reported as 8.64%. `OC(CNc1ccc(Cl)cn1)CN1CCOCC1` (centres undefined) showed an INHIBITION of -58.5%. Work on `Cc1cc(C)n(CC2CCCN2C(=O)CCc2nccs2)n1` (centres undefined) yielded an INHIBITION of 31.1%. For `Cc1noc(C)c1C(C)C(=O)N1CCCN(Cc2cscn2)CC1` (centres undefined), the INHIBITION was 21.08%. `CCCc1ccc(CN2C[C@H]3C(=O)N(CC4CC4)C[C@@]3(C(=O)O)C2)o1` gave an INHIBITION of 6.28%. Compound `CCc1nc(C)c(CN2CCN(c3ncnc4scc(C)c34)CC2)[nH]1` has an INHIBITION of 30.5%. In the case of `CN(C)c1nccnc1N1CC[C@@]2(O)CCNC[C@H]2C1`, the INHIBITION is reported as 15.8%. `CSc1ncc(CNC(C)c2cnn(-c3ccc(F)cc3F)c2C)cn1` (centres undefined) was tested, and the INHIBITION was 50.3%. Compound `COCCCN1Cc2cccc(NC(=O)C(C)(C)C)c2C1` has an INHIBITION of -21.1%. For `COCC1N(C(=O)Nc2ccccc2)C2CCC1(O)CC2` (centres undefined), the INHIBITION was 8.61%. `Cc1csc(N2CCCN(C(=O)c3c(C)noc3C)CC2)n1` was tested, and the INHIBITION was -19.6%. `CCN1CCOC(CNCc2cccc(OCc3ccccn3)c2)C1` (centres undefined) was tested, and the INHIBITION was -62.8%. In the case of `O=C1NC2(CCN(c3ncccn3)CC2)CC1c1cccnc1` (centres undefined), the INHIBITION is reported as 17.1%. In the case of `N#Cc1c(F)cccc1Nc1cnn(CC(N)=O)c1`, the INHIBITION is reported as 65.4%. `CN(C1CCCCC1)S(=O)(=O)N1CCN(Cc2ccco2)CC1` was tested, and the INHIBITION was 40%. `C[C@H](c1ccc(Cl)cc1)n1c(C2CC2)n[nH]c1=O` showed an INHIBITION of 24.4%. `CCC=C(C)C(=O)NCCc1csc(N2CCCC2)n1` gave an INHIBITION of 41.4%. With `Cc1ccc(C)c(-c2csc(N)c2C#N)c1` the INHIBITION was 64.7%. For `COCCn1cc(NC(=O)NC(C)c2ccc(Cl)s2)cn1` (centres undefined), the INHIBITION was -6.04%.

— ChEMBL document CHEMBL4513216, “Probing the Open Global Health Chemical Diversity Library for Multistage-Active Starting Points for Next-Generation Antimalarials” (ACS Infect Dis, 2020)
